Consider four compounds from publication PMC5540273 (PLoS ONE, 2017).

Conditions in all cases: concentration: 1 μM, replicates: in singlicate; n = 1
In experiment [1] the test system is T1, GRK2.
T1 construct: gene ADRBK1

Experiment [2] relates to T2, GRK3.
T2 construct: gene ADRBK2

Experiment [3] concerns GRK4.
For experiment [4], the system named is GRK7.
The test system of experiment [5] is GSK3A.
Experiment [6] concerns GSK3B.
Experiment [7] has as its system T3, HASPIN.
T3 construct: gene GSG2

Experiment [8] deals with HCK.
Experiment [9] has as its system HIPK1.
The test system of experiment [10] is HIPK2.
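Note: KINOMEscan kinase panel screen.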

With `Cl.NS(=O)(=O)c1cccc(Nc2cc(-c3ccc(F)cc3)n[nH]2)c1` [GW824645], the “%Inh” value in experiment [1] amounted to 0%; in experiment [2], 21%; in experiment [3], 0%; in [4] it was 0%; in experiment [5] it was 0%; in [6], 6%. Further, the “%Inh” value in [7] is 51%; in experiment [8], 13%; in experiment [9], 36%; in experiment [10], 10%.
For `CCS(=O)c1ccc(-c2coc3ccc(-c4nnc(C)o4)cc23)cc1` (stereo not shown), the “%Inh” value in [1] worked out at 0%; in experiment [2], 5%; in experiment [3], 21%; in experiment [4], 19%; in [5], 91.6%; in [6], 58%. Also, the “%Inh” value in experiment [7] is listed as 17%; in [8] it was 33%; in experiment [9], 30%; in experiment [10] it was 43%.
For `CCC(=O)c1c(-c2ccccc2)c2cc(Cl)ccc2c(=O)n1Cc1cc(C(=O)NC2CC2)n(C)n1`, the “%Inh” value in experiment [1] is on record as 0%; in experiment [2], 23%; in [3], 0%; in [4], 12%; in experiment [5], 0%; in experiment [6], 13%. The “%Inh” value in [7] worked out at 25%; in experiment [8], 22%; in [9], 0%; in experiment [10], 8%.
As for `COc1cccc(C2=C(N(C)c3ccccc3)C(=O)NC2=O)c1` [SB-334865], the “%Inh” value in experiment [1] is reported as 0%; in experiment [2], 5%; in experiment [3], 0%; in experiment [4], 0%; in experiment [5], 0%; in experiment [6], 24%. In addition, the “%Inh” value in experiment [7] amounted to 2%; in experiment [8], 0%; in experiment [9], 0%; in experiment [10], 0%.
